Measured values reported in PubChem BioAssay (NCATS).
Records with an inconclusive call do not appear. Calls of active or inactive are those of the source. The call rests on the fitted dose curve; in most records, active means well fitted cell-killing curve with a large enough effect; inconclusive means small, poorly fitted or top-dose-only effect, or effect the other way; inactive means no such curve, though single readings can be large or run the other way.

Tests used:
[1] = Quantitative High-Throughput drug screen in 47 multiple myeloma cell lines against the NCATS MIPE library collection: MM1R_ATCC cell viability assay (AID 1918981); further: nearly all actives have a fitted effect of over 35% in size
Outline: (§1)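 ATP-based luminescence (CellTiter-Glo, 5 min RT incubation) quantified surviving cells following two days' treatment with MIPE 4.0 agents at 37 °C, 5% CO2.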

[2] = Quantitative High-Throughput drug screen in 47 multiple myeloma cell lines against the NCATS MIPE library collection: KMS28PE_JCRB cell viability assay (AID 1918983); further: nearly all actives have a fitted effect of over 35% in size
Outline: as §1

[3] = Quantitative High-Throughput drug screen in 47 multiple myeloma cell lines against the NCATS MIPE library collection: L363_DSMZ cell viability assay (AID 1918984); conditions: L363 myeloma viability, CellTiter-Glo ATP luminescence, 48 h; viability (% of control): at 45.8 µM (top of the series); further: nearly all actives have a fitted effect of over 40% in size
Outline: as §1

[4] = Quantitative High-Throughput drug screen in 47 multiple myeloma cell lines against the NCATS MIPE library collection: KMS34_JCRB cell viability assay (AID 1918985); further: nearly all actives have a fitted effect of over 40% in size
Outline: as §1

[5] = Quantitative High-Throughput drug screen in 47 multiple myeloma cell lines against the NCATS MIPE library collection: OCIMY7_PLB cell viability assay (AID 1918987); conditions: OCI-MY7 myeloma viability, CellTiter-Glo ATP, 48 h; viability (% of DMSO): at 45.8 µM (top of the series); further: nearly all actives have a fitted effect of over 65% in size
Outline: as §1

[6] = Quantitative High-Throughput drug screen in 47 multiple myeloma cell lines against the NCATS MIPE library collection: OCIMY5_PLB cell viability assay (AID 1918988); further: nearly all actives have a fitted effect of over 65% in size
Outline: as §1

[7] = Quantitative High-Throughput drug screen in 47 multiple myeloma cell lines against the NCATS MIPE library collection: OPM1_PLB cell viability assay (AID 1918989); further: nearly all actives have a fitted effect of over 40% in size
Outline: as §1

[8] = Quantitative High-Throughput drug screen in 47 multiple myeloma cell lines against the NCATS MIPE library collection: U266_ATCC cell viability assay (AID 1919864); further: nearly all actives have a fitted effect of over 35% in size
Outline: as §1

[9] = Quantitative High-Throughput drug screen in 47 multiple myeloma cell lines against the NCATS MIPE library collection: XG6_PLB cell viability assay (AID 1919865); further: nearly all actives have a fitted effect of over 40% in size
Outline: as §1

[10] = Quantitative High-Throughput drug screen in 47 multiple myeloma cell lines against the NCATS MIPE library collection: XG1_PLB cell viability assay (AID 1919866); further: nearly all actives have a fitted effect of over 35% in size
Outline: as §1

[11] = Quantitative High-Throughput drug screen in 47 multiple myeloma cell lines against the NCATS MIPE library collection: VP6_DJ cell viability assay (AID 1919867); further: nearly all actives have a fitted effect of over 40% in size
Outline: as §1

[12] = Quantitative High-Throughput drug screen in 47 multiple myeloma cell lines against the NCATS MIPE library collection: PE2_PLB cell viability assay (AID 1919869); further: nearly all actives have a fitted effect of over 35% in size
Outline: as §1

[13] = Quantitative High-Throughput drug screen in 47 multiple myeloma cell lines against the NCATS MIPE library collection: PCM6_Riken cell viability assay (AID 1919870); further: nearly all actives have a fitted effect of over 30% in size
Outline: as §1

[14] = Quantitative High-Throughput drug screen in 47 multiple myeloma cell lines against the NCATS MIPE library collection: OPM2_DSMZ cell viability assay (AID 1919872); further: nearly all actives have a fitted effect of over 30% in size
Outline: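 We plated 500 myeloma cells per well, pinned in MIPE 4.0 compounds, and incubated for 48 hours at 37C. ATP was then quantified with CellTiter-Glo, with DMSO and media-only wells defining 100% and 0%.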

[15] = Quantitative High-Throughput drug screen in 47 multiple myeloma cell lines against the NCATS MIPE library collection: RPMI8226_ATCC cell viability assay (AID 1919871); further: nearly all actives have a fitted effect of over 30% in size
Outline: as §1

[16] = Quantitative High-Throughput drug screen in 47 multiple myeloma cell lines against the NCATS MIPE library collection: KMS11_JCRBsus cell viability assay (AID 1919873); further: nearly all actives have a fitted effect of over 50% in size
Outline: as §1

[17] = Quantitative High-Throughput drug screen in 47 multiple myeloma cell lines against the NCATS MIPE library collection: KMS28BM_JCRB cell viability assay (AID 1919874); further: nearly all actives have a fitted effect of over 35% in size
Outline: as §1

[18] = Quantitative High-Throughput drug screen in 47 multiple myeloma cell lines against the NCATS MIPE library collection: SKMM1_PLB cell viability assay (AID 1919863); conditions: SKMM1 myeloma viability, CellTiter-Glo ATP, 48 h; viability: stronger effect = lower value; further: nearly all actives have a fitted effect of over 35% in size
Outline: as §1

[19] = Quantitative High-Throughput drug screen in 47 multiple myeloma cell lines against the NCATS MIPE library collection: UTMC2_PLB cell viability assay (AID 1919868); conditions: CellTiter-Glo ATP luminescence, 48 h; viability (% of DMSO control): at 45.8 µM (top of the series); further: nearly all actives have a fitted effect of over 55% in size
Outline: as §1

Measured: Potency
Potency means the concentration at half of the fitted maximal effect.

O=C(c1ccc(C=Cc2n[nH]c3ccccc23)cc1)N1CCNCC1
active: [1] 13.2 µM | [2] 6.62 µM | [3] 3.72 µM | [4] 10.5 µM | [5] 0.662 µM | [6] 14.8 µM | [7] 2.64 µM | [8] 18.7 µM | [9] 14.8 µM | [10] 0.833 µM | [11] 3.72 µM | [12] 5.9 µM | [13] 16.6 µM | [14] 10.5 µM

Cc1nc(NC(=O)N2CCC[C@@H]2C(N)=O)sc1-c1csc(C(C)(C)C)n1
active: [1] 5.9 µM | [2] 3.72 µM | [3] 0.833 µM | [5] 3.32 µM | [6] 14.8 µM | [7] 14.8 µM | [8] 9.35 µM | [9] 4.69 µM | [10] 3.32 µM | [11] 0.264 µM | [12] 5.9 µM

NCc1c[nH]c(=S)n1[C@H]1CCc2c(F)cc(F)cc2C1
active: [1] 16.6 µM | [2] 14.8 µM | [4] 20.9 µM | [6] 9.35 µM | [7] 18.7 µM | [9] 18.7 µM | [10] 9.35 µM | [11] 3.32 µM | [12] 16.6 µM | [13] 2.96 µM | [15] 26.4 µM | [16] 20.9 µM | [17] 20.9 µM

CC(O)=C(C#N)C(=O)Nc1ccc(C(F)(F)F)cc1
active: [1] 16.6 µM | [2] 16.6 µM | [4] 18.7 µM | [6] 16.6 µM | [7] 16.6 µM | [18] 18.7 µM | [8] 23.5 µM | [9] 18.7 µM | [10] 16.6 µM | [12] 8.33 µM | [13] 20.9 µM | [15] 6.62 µM
inactive: [3] | [14]

CCN1C[C@H](C)n2c(c(O)c3c(=O)n(Cc4ccc(F)c(Cl)c4)nc(C(=O)NC)c32)C1=O
active: [1] 3.32 µM | [17] 13.2 µM
not listed: [5] | [6] | [10] | [11] | [13] | [15] | [18]
inactive: all other assays above

C[C@@H]1CC=CC=CC=CC=C[C@@H](O[C@@H]2O[C@H](C)[C@@H](O)[C@H](N)[C@H]2O)C[C@@H]2O[C@](O)(C[C@@H](O)C[C@@H]3O[C@@H]3C=CC(=O)O1)C[C@H](O)[C@@H]2C(=O)O
active: [1] 14.8 µM | [2] 14.8 µM | [4] 18.7 µM | [5] 2.96 µM | [6] 11.8 µM | [7] 16.6 µM | [10] 4.69 µM | [11] 10.5 µM | [12] 9.35 µM | [13] 16.6 µM | [17] 20.9 µM

CCC(=C(CC)c1ccc(O)cc1)c1ccc(O)cc1
active: [1] 14.8 µM | [2] 18.7 µM | [4] 23.5 µM | [6] 20.9 µM | [18] 14.8 µM | [9] 20.9 µM | [10] 14.8 µM | [11] 18.7 µM | [12] 18.7 µM | [13] 18.7 µM | [15] 29.6 µM | [14] 26.4 µM | [16] 14.8 µM | [17] 16.6 µM

COc1ccc2cc1Oc1ccc(cc1)C[C@H]1c3cc(c(OC)cc3CCN1C)Oc1c(OC)c(OC)cc3c1[C@H](C2)N(C)CC3
inactive: [14]
active: [1] 13.2 µM | [2] 14.8 µM | [3] 5.9 µM | [4] 14.8 µM | [5] 16.6 µM | [6] 16.6 µM | [7] 18.7 µM | [8] 18.7 µM | [9] 14.8 µM | [10] 10.5 µM | [11] 11.8 µM | [15] 6.62 µM | [16] 14.8 µM

Nc1ncnc2c1c(-c1cccc(OCc3ccccc3)c1)cn2C1CC(CN2CCC2)C1 (stereo not drawn)
active: [1] 4.69 µM | [2] 3.32 µM | [3] 1.87 µM | [5] 0.296 µM | [6] 4.18 µM | [7] 16.6 µM | [8] 16.6 µM | [9] 14.8 µM | [10] 23.5 µM | [11] 1.66 µM | [19] 0.166 µM | [12] 6.62 µM | [15] 5.26 µM | [16] 2.96 µM | [17] 2.96 µM

CCOC(=O)N1c2ccc(C(F)(F)F)cc2[C@@H](N(Cc2cc(C(F)(F)F)cc(C(F)(F)F)c2)C(=O)OC)C[C@H]1CC
active: [1] 2.96 µM | [2] 4.69 µM | [4] 5.26 µM | [6] 4.69 µM | [7] 3.32 µM | [15] 9.35 µM | [14] 9.35 µM
inactive: [3] | [5] | [13]

COc1c(C)cnc(Cn2cnc3c(Cl)nc(N)nc32)c1C
active: [1] 0.235 µM | [2] 0.235 µM | [3] 0.0372 µM | [4] 0.105 µM | [5] 0.0418 µM | [6] 0.0935 µM | [7] 0.148 µM | [8] 0.166 µM | [9] 0.264 µM | [10] 0.118 µM | [11] 0.148 µM | [12] 0.235 µM | [14] 0.187 µM | [16] 0.0662 µM

NCC1CCC(C(=O)O)CC1 (stereo not drawn)
inactive: [1] | [2] | [3] | [4] | [7] | [9] | [12] | [13] | [15] | [14]
active: [8] 5.9 µM
